Here are results for 18 compounds from PubChem BioAssay.

The subject of test [1] is XIP peptide (Xip251-270) binding. Nature of the test: small-molecule binders of XIP peptide, primary screen, biochemical, small-molecule microarray, fluorescence 635/667 nm, 0.1 µg/mL protein (AID 1182). The note with it: fluorescent protein binding, 635 nm, higher = more signal, called active from +8 up or from −8 down.
In test [2] the test system is XIP peptide (Xip251-270). Nature of the test: small-molecule binders of XIP peptide, primary screen, biochemical, small-molecule microarray, fluorescence 635/667 nm, 0.5 µg/mL protein (AID 1183). The conditions noted are these: small-molecule microarray binding, fluorescence 635 nm; higher = more signal.
The nature of test [3]: Plasmodium falciparum growth inhibition, primary screen, strain 3D7, DAPI fluorescence, 100 nL (AID 1184).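 Further: parasites grown inside human red blood cells in medium with human serum.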 The conditions noted are these: P. falciparum 3D7 growth, 3 d, higher = more signal.
In test [4] the target is Homeobox protein Hox-A13 (Mus musculus) (UniProt Q62424). Nature of the test: inhibitors of HoxA13-DNA binding, primary screen, biochemical, fluorescence polarization, labeled oligonucleotide (AID 1185). The conditions noted are these: 15 min, higher = more signal, called active from +8 up or from −8 down. On the technique in general: Fluorescence polarisation rises when a labelled molecule tumbles more slowly, as on binding a larger partner.

Test [5] in a line: inhibitors of hydroxyurea-induced Chk1 phosphorylation, primary screen, imaging, HeLa, phospho-Chk1 antibody, percent positive cells (AID 1186). The conditions noted are these: hydroxyurea-induced phospho-Chk1 immunofluorescence imaging, higher = more signal.
The nature of test [6]: inhibitors of hydroxyurea-induced Chk1 phosphorylation, primary screen, imaging, HeLa, phospho-Chk1 nuclear intensity (AID 1187). The note with it: hydroxyurea-induced phospho-Chk1 immunofluorescence imaging, higher = more signal.

Each structure is given as a SMILES string. Calls of active or inactive are those of the source. Unless noted, how the calls were made is not given here.

Sequence of Homeobox protein Hox-A13 (Mus musculus) (Q62424 whole entry, looked up): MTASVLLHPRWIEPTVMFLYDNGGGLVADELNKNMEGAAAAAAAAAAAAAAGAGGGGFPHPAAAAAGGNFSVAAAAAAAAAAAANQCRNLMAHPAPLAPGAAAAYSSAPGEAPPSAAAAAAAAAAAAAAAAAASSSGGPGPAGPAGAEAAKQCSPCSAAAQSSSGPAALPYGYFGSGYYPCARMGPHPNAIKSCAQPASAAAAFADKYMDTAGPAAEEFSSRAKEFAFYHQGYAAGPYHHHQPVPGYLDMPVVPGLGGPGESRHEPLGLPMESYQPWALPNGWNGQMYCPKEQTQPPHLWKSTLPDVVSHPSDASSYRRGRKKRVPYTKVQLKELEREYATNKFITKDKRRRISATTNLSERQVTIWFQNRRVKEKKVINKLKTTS

With `O=C1O[C@@H](c2ccccc2)[C@@H](c2ccccc2)N2[C@@H](c3ccccc3OCCO)[C@]3(C(=O)Nc4ccccc43)[C@@H](C(=O)O)[C@H]12`, the composite z-score in test [1] was 1.14 (inactive); in test [2], 0.457. Moreover, the z-score in test [3] is -0.6; in test [4], -6.35 (inactive); in test [5], 0.405 (inactive); in test [6], 0.5 (inactive).

As to `O=C(NC1CC1)[C@@H]1c2ccccc2C(=O)N(C2Cc3ccccc3C2)[C@H]1c1ccc(CO)cc1`, the composite z-score was 0.456 (inactive) in test [1] and 0.657 in test [2]. Also, the z-score is -0.69 in test [3], -1.14 (inactive) in test [4], -0.217 (inactive) in test [5] and 0.0084 (inactive) in test [6].

With `O=C1NC(=O)C2C1C=CC(C(O)c1ccc(-c3ccccc3)s1)N2Nc1ccc(Cl)cc1Cl` (stereo not drawn), the composite z-score in test [1] was -0.142 (inactive); in test [2] it was 0.701. Also, the z-score is -0.0328 in test [3], -3.64 (inactive) in test [4], 0.197 (inactive) in test [5] and 0.136 (inactive) in test [6].

In the case of `C#CCNCc1ccccc1`, the composite z-score is -0.609 (inactive) in test [1] and 0.118 in test [2]. Further, the z-score in test [3] is -0.158; in test [4], -0.0595 (inactive); in test [5], 0.213 (inactive); in test [6], -0.392 (inactive).

With `CC(C)CN1C(=O)[C@@]2(c3ccc([N+](=O)[O-])cc3)CC(=O)N(C3CCCCC3)[C@@H]2c2ccc(CO)cc21`, the composite z-score in test [1] is -0.0685 (inactive); in test [2], -0.57. In addition, the z-score in test [3] is -0.643; in test [4], -0.113 (inactive); in test [5], 0.0566 (inactive); in test [6], 0.558 (inactive).

As to `O=C1O[C@H](c2ccccc2)[C@H](c2ccccc2)N2[C@H]1[C@@H](C(=O)NC[C@H](O)c1ccccc1)[C@]1(C(=O)Nc3ccccc31)[C@H]2c1ccc(O)cc1`, the results for the composite z-score in test [1] and in test [2] were 1.5 (inactive) and 0.665, respectively. The z-score in test [3] was -0.834; in test [4] it was -4.25 (inactive); in test [5], -0.0383 (inactive); in test [6] it was 0.188 (inactive).

`C=CC[C@]1(C(=O)N2CCOCC2)N=C(c2ccc(OCCCO)cc2)O[C@H]1c1ccccc1N=[N+]=[N-]`: the composite z-score in test [1] was 0.821 (inactive); in test [2], 0.75. The z-score in test [3] was -1.92; in test [4] it was -4.01 (inactive); in test [5], -0.528 (inactive); in test [6], -0.67 (inactive).

On to `CC(C)(C)OC(=O)CC[C@@]1(C(=O)N2CCCCC2)N=C(c2ccc(OCCCO)cc2)O[C@@H]1c1ccccc1`, for which the composite z-score is 0.671 (inactive) in test [1] and 0.267 in test [2]. For the same compound, the z-score in test [3] was -2.03; in test [4], -5.06 (inactive); in test [5], -0.102 (inactive); in test [6], -0.0985 (inactive).

Consider `COC(=O)c1c(CC[C@@H](CO)NC(=O)NCCc2c[nH]c3ccccc23)oc(C(=O)Cc2ccccc2)c1C(=O)OC`, for which the composite z-score in test [1] was 1.4 (inactive); in test [2], 0.713. Further, the z-score was -0.0066 in test [3], -6.54 (inactive) in test [4], -0.216 (inactive) in test [5] and -0.098 (inactive) in test [6].

Consider `CC(C)NC(=O)[C@@]1(Cc2ccccc2I)c2ccccc2C(=O)N(Cc2ccccc2Cl)[C@H]1c1ccc(CO)cc1`, for which the composite z-score was 0.705 (inactive) in test [1] and 0.615 in test [2]. In addition, the z-score was 0.0173 in test [3], -3.93 (inactive) in test [4], -0.0537 (inactive) in test [5] and 0.1 (inactive) in test [6].

`COc1cc2c(cc1O)C(c1cccs1)N(Cc1ccc([N+](=O)[O-])o1)CC2` (stereo not drawn): the composite z-score in test [1] is 0.243 (inactive); in test [2], 0.947. Also, the z-score in test [3] was -0.316; in test [4], -6.24 (inactive); in test [5], -0.334 (inactive); in test [6] it was -0.445 (inactive).

`CC(=O)n1cc(C(O)C2C=CC3C(=O)NC(=O)C3N2Nc2ccccn2)c2ccccc21` (stereo not drawn): the composite z-score was -0.251 (inactive) in test [1] and 0.785 in test [2]. In addition, the z-score is 0.249 in test [3], -2.99 (inactive) in test [4], 0.5 (inactive) in test [5] and -0.392 (inactive) in test [6].

For `CC#CC(=O)Oc1ccc(Br)cc1C=CC(=O)OCC`, the composite z-score in test [1] was 1.17 (inactive); in test [2], -0.101. Moreover, the z-score was -1.65 in test [3], -3.79 (inactive) in test [4], 0.309 (inactive) in test [5] and -1.03 (inactive) in test [6].

For `CCOc1cc(C(O)C2C=CC3C(=O)N(c4ccccc4)C(=O)C3N2Nc2ccc(C(C)C)cc2)ccc1O` (stereo not drawn), the composite z-score was 0.429 (inactive) in test [1] and 0.828 in test [2]. In addition, the z-score in test [3] was -0.85; in test [4] it was -4.72 (inactive); in test [5], 0.415 (inactive); in test [6], 0.241 (inactive).

For the compound `COCC(=C=CC[C@H](O)c1ccccc1OCCO)CCO`, the composite z-score in test [1] is 2.87 (inactive); in test [2], -0.501. Also, the z-score in test [3] was -0.549; in test [4], -2.98 (inactive); in test [5], 0.387 (inactive); in test [6], -0.186 (inactive).

With `O=C(O)[C@@]1(CCS(=O)(=O)c2ccccc2)N=C(c2ccc(OCCCO)cc2)O[C@H]1c1ccccc1`, the composite z-score in test [1] was 1.15 (inactive); in test [2], 0.392. Moreover, the z-score in test [3] was -0.471; in test [4] it was -5.76 (inactive); in test [5], 0.0733 (inactive); in test [6], 0.0816 (inactive).

Consider `COc1cc2c(cc1O)C(c1cccs1)N(Cc1cccc(OC(F)(F)F)c1)CC2` (stereo not drawn), for which the composite z-score is 1.78 (inactive) in test [1] and 0.775 in test [2]. In addition, the z-score in test [3] was -1.9; in test [4], -2.17 (inactive); in test [5], -1.02 (inactive); in test [6], -2.12 (inactive).

Take `NC(=O)NCC#Cc1ccc2c(c1)[C@]1(C(=O)N2)[C@H](C(=O)O)[C@H]2C(=O)O[C@H](c3ccccc3)[C@H](c3ccccc3)N2[C@@H]1c1ccc(O)cc1`: the composite z-score is 0.88 (inactive) in test [1] and 0.275 in test [2]. Moreover, the z-score in test [3] is 0.137; in test [4], -5.06 (inactive); in test [5] it was 0.0315 (inactive); in test [6], 0.118 (inactive).
